{"source": "PubChem BioAssay AID540300", "about": "(National Center for Advancing Translational Sciences (NCATS), 2011)", "note": "Some of the results follow. Activity calls are given as the source filed them. The call rests on the fitted dose curve; in most records, active means well fitted curve in the direction sought with a large enough effect; inconclusive means small, poorly fitted or top-dose-only effect, or another doubt; inactive means no such curve, though single readings can be large or run the other way.", "data": [{"assay": "Inhibitors of DNA Polymerase Beta: Hit Validation in Klenow Fragment Assay", "details": "Klenow exo- polymerase counter-screen, fluorescent DNA substrate; series mostly up to 57.1 µM", "description": "The base excision repair system in human cells is a target for therapeutic modulation of the response to irradiation treatment and DNA-damaging drugs. A key enzyme in this system is the bi-functional DNA polymerase known as DNA polymerase beta (pol b). […] Using an integrated approach involving discovery of small molecule probes for pol b via qHTS and validation by crystallography and kinetics along with cell-based validation experiments, we will test the hypothesis that base excision repair can be strategically modulated in human cells by targeting pol b. Thus, we anticipate the pol b-specific probes emerging from this research will serve as starting points in the development of clinical agents for use in down regulation of DNA base excision repair during therapeutic interventions against cancer. After the completion of the qHTS against the Molecular Libraries Small Molecular Repository (MLSMR), cherry picked compounds were re-affirmed in the primary qHTS pol beta assay and further characterized in several follow-up assays. An E. coli Klenow exo- fragment assay was used as a counter screen assay. The Klenow exo- fragment is a large protein fragment of DNA polymerase which lack exonuclease activity. Measuring compounds activity against the Klenow exo- fragment helps identifying promiscuous compounds. […] NIH Chemical Genomics Center [NCGC] NIH Molecular Libraries Probe Centers Network [MLPCN] MLPCN Grant: MH090863-01 Assay Submitter (PI): Samuel Wilson, National Institute of Environmental Health Sciences (NIEHS), NIH Assay Submitter (PI): Samuel Wilson, National Institute of Environmental Health Sciences (NIEHS), NIH\nA stepwise description of the 1536-well assay is shown as described in primary assay. Three microliters of reagents (buffer in column 3 and 4 as negative control and 5nM Klenow enzyme in columns 1, 2, and 5-48) will be dispensed into 1,536-well black solid-bottomed plate. Compounds (23nl) will be transferred via Kalypsys pin tool equipped with 1536-pin array (10nl slotted pins, V&P Scientific, San Diego, CA). The plates will then be incubated for 15 min at room temperature, and 1 µl substrate of tripartate ds DNA (50nM final concentration) will be added to start the reaction and kinetically read twice at 0 min and 10 min on ViewLux reader.", "values": [{"smiles": "O=C(CN1CCN(S(=O)(=O)c2cc(Cl)ccc2Cl)CC1)c1ccc(O)c(O)c1", "outcome": "inactive"}, {"smiles": "Cc1c(CCC(=O)O)c(=O)oc2c(C)c(OCc3ccccc3Cl)ccc12", "outcome": "inactive"}, {"smiles": "COc1ccc(Cc2nnc(NC(=O)Cc3cccs3)s2)cc1", "outcome": "inactive"}, {"smiles": "Cc1c(CC(=O)N2CCN(C(=O)C3COc4ccccc4O3)CC2)c(=O)oc2c(O)c(O)ccc12", "note": "(stereo not given)", "outcome": "inactive"}, {"smiles": "O=C(Nc1ccc(S(=O)(=O)Nc2nccs2)cc1)c1cc(-c2ccncc2)nc2ccccc12", "outcome": "inactive"}, {"smiles": "CCOc1ccccc1/C=c1\\sc2nc(-c3ccco3)nn2c1=O", "outcome": "inactive"}, {"smiles": "O=C(c1cc2c(s1)CCC2)N1CCN(c2ccccc2)CC1", "outcome": "inactive"}, {"smiles": "Cc1ccc2nc(-c3ccncc3)cc(C(=O)Nc3ccc(OC(F)F)cc3)c2c1", "outcome": "inactive"}, {"smiles": "Cc1ccc(C(=O)Oc2coc(CSc3nnc(NC(=O)c4cccs4)s3)cc2=O)cc1C", "outcome": "inactive"}, {"smiles": "COc1cc([C@H](Cc2ccccc2)NC(C)=O)oc(=O)c1", "outcome": "inactive"}]}]}
